Growth inhibition, inhibition and outcome data for 20 compounds are collected here from PubChem BioAssay.

Assay [1] can be described thus: antimalarial activity against Dd2 strain (AID 2302;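 active = growth inhibition above 50% at the single 2 µM test dose, taken to imply half-maximal potency below 2 µM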;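 also: 0% = DMSO untreated growth and 100% = chloroquine plus artemisinin killed control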). The conditions noted are these: P. falciparum Dd2 in RBCs, LDH growth readout, 72 h; at 2 µM; hits give high values.
A short description of assay [2]: human hepatoma cell viability loss – ATP luminescence, cytotoxicity control for P. falciparum antimalarial project, primary screen (AID 2303;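 active = inhibition above 50%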;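 also: 0% = DMSO wells and 100% = digitonin-killed cells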). The settings on record: HepG2 viability, 24-48 h, at 10 µM, hits give high values.
Assay [3] deals with L-lactate dehydrogenase (Plasmodium falciparum (isolate CDC / Honduras)) (UniProt Q27743). In words: PfLDH activity inhibition – cell lysate, 3D7 strain, counter-screen for P. falciparum growth inhibition project (AID 2304).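 Also: 0% = vehicle and 100% = reference inhibitor.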 The conditions noted are these: P. falciparum 3D7 crude extract, LDH APAD/NBT absorbance; at 2 µM; hits give high values. For orientation: Counterscreens check selectivity or assay interference.
L-lactate dehydrogenase (Plasmodium falciparum (isolate CDC / Honduras)), sequence (Q27743 whole entry, looked up): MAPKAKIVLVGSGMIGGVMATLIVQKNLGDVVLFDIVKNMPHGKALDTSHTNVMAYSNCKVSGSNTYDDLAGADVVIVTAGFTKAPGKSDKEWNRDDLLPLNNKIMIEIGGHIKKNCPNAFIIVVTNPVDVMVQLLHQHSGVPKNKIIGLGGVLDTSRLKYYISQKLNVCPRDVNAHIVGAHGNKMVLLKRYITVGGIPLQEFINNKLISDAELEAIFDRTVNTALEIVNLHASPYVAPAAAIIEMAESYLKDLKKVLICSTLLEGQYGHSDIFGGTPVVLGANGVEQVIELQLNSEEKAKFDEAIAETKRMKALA

Assay [4] can be described thus: inhibition of 3D7 malaria parasite growth – strain 3D7 (AID 2306).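 Also: 0% = DMSO wells and 100% = chloroquine plus artemisinin control wells.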 The conditions noted are these: P. falciparum 3D7 erythrocytic growth, LDH absorbance, 72 h; at 2 µM; hits give high values.
The target of assay [5] is Calcium-dependent protein kinase 1 (Plasmodium falciparum (isolate 3D7)) (UniProt P62344). As to the kind of experiment: PfCDPK1 kinase inhibitors, biochemical, TCAMS library (AID 1159585; cut-off not given, nearly all actives have IC50 up to about 0.98 µM;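 also: inhibitors leave more ATP so luminescence rises with inhibition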). The settings on record: recombinant PfCDPK1, Kinase-Glo ATP depletion luminescence. (In Kinase-Glo more light means more ATP remaining.)
Calcium-dependent protein kinase 1 (Plasmodium falciparum (isolate 3D7)), sequence (P62344 whole entry, looked up): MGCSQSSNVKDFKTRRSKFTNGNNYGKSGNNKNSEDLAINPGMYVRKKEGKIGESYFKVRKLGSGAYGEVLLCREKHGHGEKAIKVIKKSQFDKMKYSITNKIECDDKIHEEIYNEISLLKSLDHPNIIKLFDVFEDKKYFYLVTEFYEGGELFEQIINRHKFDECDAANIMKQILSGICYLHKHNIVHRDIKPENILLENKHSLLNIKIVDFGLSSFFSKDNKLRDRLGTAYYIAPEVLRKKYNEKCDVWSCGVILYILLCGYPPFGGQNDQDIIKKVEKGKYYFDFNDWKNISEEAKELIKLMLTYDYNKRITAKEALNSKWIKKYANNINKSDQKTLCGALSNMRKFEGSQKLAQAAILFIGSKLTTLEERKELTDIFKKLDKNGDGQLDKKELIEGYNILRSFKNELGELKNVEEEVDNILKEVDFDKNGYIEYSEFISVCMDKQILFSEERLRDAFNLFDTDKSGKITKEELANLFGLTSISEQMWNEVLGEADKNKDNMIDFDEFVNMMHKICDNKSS
The target of assay [6] is Plasmodium falciparum protein kinase 6 (PK6, PF3D7_1337100) (UniProt Q8IDW1). As to the kind of experiment: PfPK6 kinase inhibitors, biochemical, TCAMS library (AID 1159586). The settings on record: recombinant PfPK6, Kinase-Glo ATP depletion luminescence.
Plasmodium falciparum protein kinase 6 (PK6, PF3D7_1337100), sequence (Q8IDW1 1-305): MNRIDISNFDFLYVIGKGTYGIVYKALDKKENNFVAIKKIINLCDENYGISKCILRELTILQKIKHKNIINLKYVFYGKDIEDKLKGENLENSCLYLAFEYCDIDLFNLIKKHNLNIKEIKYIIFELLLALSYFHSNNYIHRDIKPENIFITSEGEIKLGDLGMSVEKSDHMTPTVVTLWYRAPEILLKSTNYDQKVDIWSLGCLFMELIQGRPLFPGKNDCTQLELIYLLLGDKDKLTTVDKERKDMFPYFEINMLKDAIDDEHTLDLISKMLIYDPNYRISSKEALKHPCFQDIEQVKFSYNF
In assay [7] the target is Protein kinase 7 (PK7), Plasmodium falciparum 3D7 (PF3D7_0213400) (UniProt Q7YTF7). As to the kind of experiment: inhibition of Plasmodium PK7 catalytic activity – biochemical, TCAMS antimalarial set, Kinase-Glo luminescence (AID 1159587). The settings on record: recombinant PfPK7, Kinase-Glo ATP depletion luminescence.
Protein kinase 7 (PK7), Plasmodium falciparum 3D7 (PF3D7_0213400), sequence (Q7YTF7 1-343): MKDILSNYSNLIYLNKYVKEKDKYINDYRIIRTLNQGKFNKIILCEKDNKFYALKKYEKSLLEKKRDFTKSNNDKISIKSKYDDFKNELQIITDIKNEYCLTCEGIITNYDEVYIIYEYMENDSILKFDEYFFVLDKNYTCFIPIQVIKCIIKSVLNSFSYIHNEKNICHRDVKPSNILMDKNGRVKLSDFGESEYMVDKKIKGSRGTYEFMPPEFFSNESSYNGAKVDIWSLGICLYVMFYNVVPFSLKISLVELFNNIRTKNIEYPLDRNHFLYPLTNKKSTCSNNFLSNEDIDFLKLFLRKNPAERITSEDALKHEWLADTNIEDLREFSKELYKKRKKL
Assay [8] concerns the target Calcium-dependent protein kinase 4 (Plasmodium falciparum (isolate 3D7)) (UniProt Q8IBS5). In words: PfCDPK4 kinase inhibitors, biochemical, TCAMS library (AID 1159588; cut-off not given, nearly all actives have IC50 up to about 0.91 µM). The conditions noted are these: recombinant PfCDPK4, Kinase-Glo ATP depletion luminescence.

Values without a mark were called inactive. For some of these results: Entries with a potency or affinity are not part of this list. Active and inactive are the calls of the source. Unless noted, no rule for the calls is given here.

Calcium-dependent protein kinase 4 (Plasmodium falciparum (isolate 3D7)), sequence (Q8IBS5 whole entry, looked up): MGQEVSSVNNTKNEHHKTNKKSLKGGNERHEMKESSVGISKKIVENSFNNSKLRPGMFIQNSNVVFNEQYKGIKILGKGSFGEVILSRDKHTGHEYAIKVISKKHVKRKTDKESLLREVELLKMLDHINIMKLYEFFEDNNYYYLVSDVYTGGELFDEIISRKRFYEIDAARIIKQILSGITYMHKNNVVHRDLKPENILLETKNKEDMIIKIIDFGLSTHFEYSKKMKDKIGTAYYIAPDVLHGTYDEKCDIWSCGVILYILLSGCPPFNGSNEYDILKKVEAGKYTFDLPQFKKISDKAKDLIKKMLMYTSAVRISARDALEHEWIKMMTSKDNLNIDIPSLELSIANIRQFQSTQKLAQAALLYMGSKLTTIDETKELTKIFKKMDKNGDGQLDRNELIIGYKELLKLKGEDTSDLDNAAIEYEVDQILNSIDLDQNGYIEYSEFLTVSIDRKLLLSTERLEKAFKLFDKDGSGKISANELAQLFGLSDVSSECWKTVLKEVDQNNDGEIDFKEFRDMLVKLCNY

By inhibition is commonly meant the drop in the measured response relative to a control, in per cent. With `Cc1ccccc1CCNC(=O)c1cnc(N2CCN(c3ccncc3)CC2)c(Cl)c1`, the growth inhibition in assay [1] is 95% (active); in assay [4], 100% (active). In addition, the results for the inhibition in assay [2] and in assay [3] were 36% and -2%, respectively. For the same compound, the result in assay [5], in assay [6], in assay [7] and in assay [8] was inactive.
Take `O=C(Nc1ccc(Cl)cc1)N1CCN(C2CCCCC2)CC1`: the growth inhibition is -6% in assay [1] and 93% (active) in assay [4]. For the same compound, the values for the inhibition in assay [2] and in assay [3] were 17% and -3%, respectively. Moreover, the result in assay [5], in assay [6], in assay [7] and in assay [8] was inactive.
Turning to `Cc1cc2ccc(/C=C/C(=O)NC3CCC(CCN4CCc5ccc(C#N)cc5CC4)CC3)cc2[nH]1` (stereo not given), the growth inhibition in assay [1] was 56% (active); in assay [4] it was 84% (active). Besides, the inhibition in assay [2] was 19%; in assay [3], -1%. Further, the outcome in assay [5], in assay [6], in assay [7] and in assay [8] was inactive.
`COc1ccc(-c2cccc(NC(=O)c3cccc(C#N)c3)c2)cc1CNC(C)C`: the results for the growth inhibition in assay [1] and in assay [4] were 51% (active) and 101% (active), respectively. For the same compound, the inhibition is 22% in assay [2] and 0% in assay [3]. The result in assay [5], in assay [6], in assay [7] and in assay [8] was inactive.
Take `CC(=O)Nc1ccc(CN2CCCN(c3cc(NC(=O)c4cccc(C)c4)ccn3)CC2)cc1`: the growth inhibition in assay [1] was 10%; in assay [4], 92% (active). Further, the inhibition in assay [2] was -2%; in assay [3] it was -1%. The outcome in assay [5], in assay [6], in assay [7] and in assay [8] was inactive.
Take `COc1cc2c(c(Cl)c1OC)CCN(Cc1ccccc1)CC2c1ccc(NC(=O)C(F)(F)F)cc1` (stereo not given): the growth inhibition is 79% (active) in assay [1] and 85% (active) in assay [4]. For the same compound, the inhibition in assay [2] was 0%; in assay [3] it was -2%. For the same compound, the result in assay [5], in assay [6], in assay [7] and in assay [8] was inactive.
On to `COc1ccc2nccc([C@@H](O)CN3CCC(NC(=O)[C@@H]4Cc5ccccc5CN4C(=O)OC(C)(C)C)CC3)c2c1`, for which the growth inhibition in assay [1] is 61% (active); in assay [4], 92% (active). For the same compound, the inhibition in assay [2] was 15%; in assay [3] it was 4%. Moreover, the result in assay [5], in assay [6], in assay [7] and in assay [8] was inactive.
For the compound `FC(F)(F)c1ccc2c(NCCNc3ccnc4cc(C(F)(F)F)ccc34)ccnc2c1`, the growth inhibition is 100% (active) in assay [1] and 101% (active) in assay [4]. For the same compound, the figures for the inhibition in assay [2] and in assay [3] were 21% and 1%, respectively. Further, the outcome in assay [5], in assay [6], in assay [7] and in assay [8] was inactive.
Take `O=C(Nc1ccccc1)c1cnc[nH]1`: the figures for the growth inhibition in assay [1] and in assay [4] were -1% and 92% (active), respectively. Further, the results for the inhibition in assay [2] and in assay [3] were -7% and 1%, respectively. The result in assay [5], in assay [6], in assay [7] and in assay [8] was inactive.
In the case of `CC(=O)N[C@H](C(=O)Nc1ccc(-c2ccc(-c3nc4ccc(C(F)(F)F)cc4[nH]3)s2)cc1)C(C)C`, the growth inhibition in assay [1] was 61% (active); in assay [4], 88% (active). For the same compound, the inhibition in assay [2] was 42%; in assay [3], 2%. Besides, the outcome in assay [5], in assay [6], in assay [7] and in assay [8] was inactive.
With `Cc1oc(-c2cccc(Oc3ccccc3)c2)nc1CN(Cc1cnn(C)c1)C(C)C`, the growth inhibition in assay [1] is 61% (active); in assay [4], 89% (active). Moreover, the inhibition was 22% in assay [2] and 2% in assay [3]. The result in assay [5], in assay [6], in assay [7] and in assay [8] was inactive.
As for `COc1ccc2nccc(N3CCC(NCCNS(=O)(=O)c4ccc5c(c4)NC(=O)CS5)C3)c2n1` (stereo not given), the growth inhibition in assay [1] was 18%; in assay [4], 97% (active). Besides, the figures for the inhibition in assay [2] and in assay [3] were 12% and 2%, respectively. For the same compound, the result in assay [5], in assay [6], in assay [7] and in assay [8] was inactive.
Take `Nc1nc(N)c2c(Oc3cccc4ccccc34)cccc2n1`: the growth inhibition in assay [1] is 10%; in assay [4], 96% (active). Besides, the inhibition in assay [2] is 42%; in assay [3] it was 6%. Moreover, the outcome in assay [5], in assay [6], in assay [7] and in assay [8] was inactive.
As for `COC(=O)c1cc(OC2CCOC2=O)cc2c1OC(C)(C)O2` (stereo not given), the growth inhibition was -1% in assay [1] and 97% (active) in assay [4]. Moreover, the values for the inhibition in assay [2] and in assay [3] were 6% and 2%, respectively. In addition, the outcome in assay [5], in assay [6], in assay [7] and in assay [8] was inactive.
Turning to `COc1ccc2[nH]c(C(=O)Nc3ccc4nc(-c5ccccc5)[nH]c4c3)cc2c1`, the growth inhibition in assay [1] is 23%; in assay [4] it was 96% (active). Besides, the values for the inhibition in assay [2] and in assay [3] were 51% (active) and -1%, respectively. The result in assay [5], in assay [6], in assay [7] and in assay [8] was inactive.
With `CC(C)N(Cc1cnc(N)c(C#N)n1)c1ccc(Cl)c(Cl)c1`, the growth inhibition was 63% (active) in assay [1] and 97% (active) in assay [4]. Further, the inhibition is -1% in assay [2] and -5% in assay [3]. In addition, the result in assay [5], in assay [6], in assay [7] and in assay [8] was inactive.
On to `COc1ccc(C(=O)COc2cccc(/C=C/C(=O)O)c2)cc1OC`, for which the growth inhibition in assay [1] was 28%; in assay [4], 84% (active). Besides, the inhibition in assay [2] was 44%; in assay [3], 3%. Also, the result in assay [5], in assay [6], in assay [7] and in assay [8] was inactive.
Regarding `C=C[C@]1(C)C[C@@H](OC(=O)c2cncn(COC)c2=O)[C@]2(C)[C@H](C)CC[C@]3(CCC(=O)[C@H]32)[C@@H](C)[C@@H]1O`, the growth inhibition was 7% in assay [1] and 96% (active) in assay [4]. Further, the inhibition in assay [2] and in assay [3] was -1% throughout. Further, the result in assay [5], in assay [6], in assay [7] and in assay [8] was inactive.
As to `OC(c1cc(C(F)(F)F)nc2c(F)cccc12)C1CCCCN1` (stereo not given), the growth inhibition in assay [1] was 74% (active); in assay [4] it was 98% (active). Also, the inhibition in assay [2] was -4%; in assay [3], -2%. The result in assay [5], in assay [6], in assay [7] and in assay [8] was inactive.
Take `OCCOCCNCc1cccc(C#Cc2cc3ncnc(Nc4ccc(OCc5cccc(F)c5)c(Cl)c4)c3s2)n1`: the growth inhibition in assay [1] is 46%; in assay [4] it was 96% (active). Moreover, the figures for the inhibition in assay [2] and in assay [3] were 35% and 0%, respectively. Moreover, the result in assay [5], in assay [6], in assay [7] and in assay [8] was inactive.
